Compound activity: PubChem BioAssay, National Center for Advancing Translational Sciences (NCATS)
Only a selection was taken, and hits are over-represented in it overall.
NS1 function inh – qHTS Assay for Inhibitors of Influenza NS1 Protein Function; 0.4% of 270,000 active; Potency, µM (titrated, usually from 46.1 µM), for inactives: at the top dose activity, positive = more growth; calls by dose curve; note: potency is the fitted concentration of half-maximal effect; actives are rising curves; nearly all actives have a fitted effect of over 50% in size
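Compounds were scored for reversing the slow growth caused by influenza A NS1 in S. cerevisiae, measured by optical density at 600 nm. Assay medium contained 2% galactose at pH 6.0; NS1-free yeast of the same strain were the positive control.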
Tb PYK inh – qHTS of Trypanosoma Brucei Inhibitors. TbPYK enzyme, Kinase-Glo Plus ATP luminescence, 45 min. Potency, µM (doses to about 76.8 µM), without a hit: at the highest dose activity, negative = inhibition, most hits filed as inhibitors. 0.12% of 410,000 active. AID 624173, 2012; note: potency is the fitted concentration of half-maximal effect; % is set by controls: 0 for no effect and ±100 for the full control effect; nearly all actives have a fitted effect of over 50% in size
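TbPYK + substrate in 50 mM TEA pH 7.2, 100 mM KCl, 10 mM MgCl2, 0.05% BSA, 0.01% Tween-20; cpd pinned; ADP 130 uM final; 45 min RT; Kinase-Glo Plus 10 min; luminescence endpoint.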
SARS PLpro yeast – qHTS of Yeast-based Assay for SARS-CoV PLP; 0.19% of 330,000 active; Potency, µM (top dose mostly 32.9 µM), inactives show at the highest dose activity, positive = growth rescue, actives largely listed as activators; S. cerevisiae expressing SARS-CoV PLpro, growth rescue; AID 485353, 2010; calls by dose curve; note: potency is the fitted concentration of half-maximal effect; 0% is about no effect; nearly all actives have a fitted effect of over 55% in size
Shiga toxin inh – A qHTS for Small Molecule Inhibitors of Shiga Toxin; Vero cells, Shiga toxin protein synthesis inhibition reporter; inhibition, % at 38.7 µM; 9.2% of 290,000 active; AID 2315, 2010; in the data active = inhibition mostly above about 28%, no sharp cut-off; inactive = mostly below about 43%; note: 0% is about no effect
Cycloheximide cs – Cycloheximide Counterscreen for Small Molecule Inhibitors of Shiga Toxin; cell reporter, cycloheximide protein synthesis inhibition counterscreen; max response, %; 12% of 300,000 active; AID 2314, 2010; in the data active = max response mostly above about 13%, no sharp cut-off; inactive = mostly below about 14%; note: read at 38.3 µM for the half of the compounds with a filed dose; 0% is about no effect
LmPK inhibitor – qHTS Assay for Inhibitors of Leishmania Mexicana Pyruvate Kinase (LmPK). Q27686. 0.37% of 290,000 active. purified LmPK, Kinase-Glo ATP luminescence, 1 h. Potency, µM (top dose mostly 57.5 µM), for inactives: top-dose activity change, negative = inhibition, actives largely listed as inhibitors. AID 1721, 2009; note: potency is the fitted concentration of half-maximal effect; % is set by controls: 0 for no effect and ±100 for the full control effect
Target sequence (Q27686 whole entry, looked up): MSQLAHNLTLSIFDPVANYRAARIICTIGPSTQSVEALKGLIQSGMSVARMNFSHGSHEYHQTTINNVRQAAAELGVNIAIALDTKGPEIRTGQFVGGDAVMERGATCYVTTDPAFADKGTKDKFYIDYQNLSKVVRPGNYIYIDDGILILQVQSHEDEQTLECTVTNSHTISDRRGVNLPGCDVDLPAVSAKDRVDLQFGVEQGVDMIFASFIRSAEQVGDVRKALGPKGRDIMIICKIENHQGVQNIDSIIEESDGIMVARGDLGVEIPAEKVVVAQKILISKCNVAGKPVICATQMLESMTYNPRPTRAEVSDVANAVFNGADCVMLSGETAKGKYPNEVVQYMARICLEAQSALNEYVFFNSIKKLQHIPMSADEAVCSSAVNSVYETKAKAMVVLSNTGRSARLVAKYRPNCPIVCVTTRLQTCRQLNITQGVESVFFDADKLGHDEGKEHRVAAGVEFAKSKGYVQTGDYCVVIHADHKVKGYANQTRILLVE
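0.1 nM LmPK, 0.5 mM PEP, 0.1 mM ADP; 50 mM imidazole pH 7.2, 7 mM MgCl2, 50 mM KCl; 1 h RT. Kinase-Glo luminescence readout, normalized to no-enzyme (full inhibition) and uninhibited wells.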
The depositor's hits bear a star; ? = inconclusive; nt = no result given; ! = not active in a repeat; [ ] = another dose, or the depositor's remark. Unless noted, calls come from the whole dose curve; as a rule, active = well fitted curve in the direction sought with a large enough effect; inconclusive = small, poorly fitted or top-dose-only effect, or another doubt; inactive = no such curve, though single readings can be large; an effect the other way counts as inactive or inconclusive.

SMILES | NS1 function inh | Tb PYK inh | SARS PLpro yeast | Shiga toxin inh | Cycloheximide cs | LmPK inhibitor
COc1cccc(Cc2nc3ccccc3nc2SCC(=O)Nc2ccccc2F)c1 | nt | -5.9% | nt | nt | nt | nt
O=C(CSc1nc2c([nH]c3ccccc32)c(=O)n1-c1ccc(Cl)cc1)NCc1ccccc1 | nt | 1.6% | nt | nt | nt | nt
Cc1ccc(S(=O)(=O)N2CCN(C(=O)C3CCN(C(=O)c4ccc(F)cc4)CC3)CC2)c(C)c1 | nt | 3.3% | -0.5% | nt | nt | nt
Cn1/c(=N/N=C/c2ccc(N3CCOCC3)cc2)sc2ccccc21 | nt | 1.2% | -1.0% | 71.4* | 36.9* | 6.7%
CC(=O)c1c(C)[nH]c(C(=O)Nc2cccc(C(F)(F)F)c2)c1C | -2.9% | 2.0% | -14.3% | 72.8* | 32.2* | 2.3%
COC(=O)C1=C(CN2CCc3ccccc32)NC(=O)NC1c1cc(C)ccc1C (configuration not stated) | ? | -7.9% | -6.8% | 6.3 | -1.4 | 7.3%
CN(Cc1cccc(Cl)c1Cl)C(=O)c1ccccc1SCC(=O)N1CCCC1 | nt | -5.7% | nt | nt | nt | nt
O=C(Nc1cccc(NC(=O)c2ccccc2)n1)c1ccccc1 | -18.2% | -17.7% | -15.4% | nt | 11.5 | 2.4%
CCCOc1ccc(C2CC(=O)NC2=O)cc1 (configuration not stated) | 4.6% | -20.8% | -0.3% | 23.9 | -3.8 | 3.5%
CCCNC(=O)CN1C(=O)CSc2ccc(S(=O)(=O)N3CCC(C)CC3)cc21 | nt | -8.7% | nt | nt | nt | nt
COc1ccccc1Nc1ccc(Nc2ccccc2OC)nn1 | -2.9% | -4.1% | 13.3% | 175.0* | 29.2* | 2.6%
Nc1cccc(Oc2ccc3c(c2)C(=O)N(CC2CCCO2)C3=O)c1 (configuration not stated) | 1.7% | 0.3% | 0.8% | 81.7* | 35.2* | 3.5%
CC(C)Cc1csc(NC(=O)c2ccc(Cl)cc2)c1C(=O)O | -11.0% | -12.1% | -65.7% | -6.0 | -2.2 | -1.8%
CC(=O)Nc1ccc(NC(=O)/C(Cl)=C/c2ccccc2)cc1 | -58.6% | -8.6% | -7.3% | 157.3* | 47.5* | 1.7%
Clc1ccc(C[n+]2csc3ccccc32)cc1 | 3.7% | ? | -35.5% | 42.6* | 18.7* | 2.0%
COc1ccc(-c2noc(CN(C)Cc3ccc(C)o3)n2)cc1 | -0.3% | 2.8% | ? | 34.8* | 11.1* | -0.1%
CC(=C\C(=O)O)/C(=C\c1cccc2ccccc12)C(=O)O | -91.5% | -1.4% | 3.0% | 82.7* | 24.9* | -2.4%
COc1ccccc1CNS(=O)(=O)c1cc(-c2cc(C)no2)ccc1C(C)C | -30.9% | 2.0% | nt | -6.3 | 11.2 | 2.2%
CCOc1ccc(S(=O)(=O)Nc2ccn(C)n2)cc1 | nt | -0.6% | -8.4% | nt | nt | nt
O=C(NCCNC(=O)c1ccc(F)cc1)c1ccc(F)cc1 | nt | 0.9% | nt | nt | nt | nt
COCc1nnc(NC(=O)COc2ccc3c(c2)OCO3)s1 | -3.0% | 2.1% | 5.4% | 7.1 | 6.4 | -3.6%
Cc1cc(C)nc(Nc2n[nH]c(COc3ccccc3)n2)n1 | -5.4% | ? | -5.6% | 13.4 | 2.5 | -0.1%
Cc1c2cnn(CC(=O)NC3CCCC3)c(=O)c2c(C)n1Cc1ccccc1 | 16.0% | 1.9% | 14.7% | 76.9* | 28.9* | -3.3%
COc1cccc(N2CCN(c3ccc([N+](=O)[O-])cn3)CC2)c1 | -0.5% | 1.4% | -0.6% | -12.5 | -4.2 | 6.3%
COc1ccccc1-c1ccc(/C=C2\C=CC(=O)O2)o1 | -4.5% | -5.5% | -2.7% | 92.5* | 44.9* | -6.4%
SMILES | NS1 function inh | Tb PYK inh | SARS PLpro yeast | Shiga toxin inh | Cycloheximide cs | LmPK inhibitor
O=C(NN1CCOCC1)c1cccc(COc2cccc(Br)c2)c1 | -4.0% | -2.8% | -4.0% | 60.9 | 16.1* | 10.9%
CCc1cc2cc(C(=O)Nc3ccc(F)cc3)sc2s1 | -0.8% | 0.2% | 3.3% | 76.3* | 30.2* | -2.7%
CCc1ccc2c(c1)C(=O)c1ccccc1C2=O | 3.6% | 7.3% | 0.4% | 14.0* | 42.9* | -22.5%
Cc1ccc(N2C(=O)NC(=O)/C(=C/C=C/c3ccco3)C2=O)cc1 | 4.2% | -24.5% | -13.7% | 25.8* | 24.0* | 0.2%
Cc1ccc(Nc2c(-c3ccccn3)nc3cc(C)ccn23)cc1 | nt | -9.4% | -31.2% | 2.7 | -4.1 | -10.6%
Cc1ccc(S(=O)(=O)/N=C2\C=C(Nc3ccc(O)cc3)C(=O)c3ccccc32)cc1 | nt | -25.7% | -0.8% | nt | nt | nt
O=C(Oc1cccc(NC(=O)c2ccco2)c1)c1cccc(S(=O)(=O)N2CCCC2)c1 | 10.1% | -7.9% | -1.5% | 24.9 | 18.0* | -5.2%
Cc1ccc(C(=O)N2c3ccc(C)cc3C(C)(c3ccccc3)CC2(C)C)cc1 (configuration not stated) | nt | -0.9% | nt | nt | nt | nt
COc1ccc(C2=NO[C@@](CC(=O)O)(C(=O)Nc3ccc4c(c3)OCCO4)C2)cc1 | -0.4% | -5.5% | 3.2% | 61.6* | 30.4* | 0.3%
CN(c1ccc(C(=O)Nc2ccccc2C(=O)N2CCCC2)cc1)S(C)(=O)=O | -4.7% | -1.0% | nt | 10.5 | -2.1 | 1.7%
Cc1ccnc2c1ccc1cccnc12 | nt | -10.2% | 1.7% | nt | nt | nt
CCOC(=O)c1ccc(NC(=O)Cn2c(=O)cc(C(F)(F)F)c3c(C)nn(C)c32)cc1 | nt | 1.7% | nt | nt | nt | nt
COc1ccc(C=C(C#N)c2ccc(OC)cc2)cc1 | nt | 1.7% | nt | nt | nt | nt
CCCCCCCCCCCCCCCC(=O)OC[C@@H](NC(=O)C(Cl)Cl)[C@H](O)c1ccc([N+](=O)[O-])cc1 | nt | -2.4% | nt | nt | nt | nt
NC(=O)COc1ccccc1C1=NO[C@@](CC(=O)O)(C(=O)Nc2ccc3c(c2)OCCO3)C1 | 1.9% | -7.6% | 0.9% | 30.5 | 19.2* | -0.4%
Cc1ccc2nc(-c3ccc(N)cc3)sc2c1 | -3.5% | -1.8% | -2.1% | 10.9 | 29.8* | ?
S=c1[nH]nc(Cc2cccs2)n1-c1cccc2ccccc12 | -5.3% | ? | 29.8% | 3.0 | 1.2 | 7.94µM*
COc1ccc(-c2nc(CNS(=O)(=O)c3cccc(F)c3)cs2)cc1 | nt | -4.6% | nt | nt | nt | nt
Cc1ccc(SCCN2CCN(CC(C)C)CCC2=O)cc1 | -9.4% | 1.9% | 4.6% | 84.5* | 31.2*! | -3.7%
CCOC(=O)c1ccc(N/C=C/C(=O)c2ccco2)cc1 | -69.4% | -11.2% | -7.6% | 65.8* | 39.9* | 14.1µM*
COc1ccc(C2/C=C\CN(S(=O)(=O)c3ccc(C)cc3)C(Cc3ccccc3)C(=O)N2Cc2ccc(F)cc2)cc1 (configuration not stated) | nt | nt | nt | -6.4 | 8.8 | nt
Cc1cc(C)[n+]2n1C(=O)C(c1ccccc1)=C2[O-] | -27.5% | 2.6% | -0.1% | 57.2 | 32.8*! | -6.4%
CSc1cc(-c2ccc(Cl)cc2)c(C(=O)NC(C)C)s1 | -2.6% | ? | 0.0% | -4.3 | -2.8 | 0.4%
O=C1CC(c2ccc3c(c2)OCO3)Sc2nc3ccccc3n21 (configuration not stated) | -60.2% | -2.3% | -27.3% | 106.1* | 51.4* | ?
COc1ccccc1NC(=O)Nc1ccc(C(N)=O)cc1 | nt | 1.8% | 1.3% | 19.4 | 12.8* | -8.4%
CCOC(=O)c1cccc(NC(=O)c2ccc(NC(=O)C3CCCO3)cc2)c1 (configuration not stated) | -1.2% | -1.4% | -3.4% | 20.7 | 6.1 | -0.7%
CCOc1cc(C2C3=C(CCCC3=O)Nc3ccc4ncccc4c32)ccc1O (configuration not stated) | nt | -4.2% | 0.3% | -4.9 | -1.7 | 0.2%[11.5 µM]
